Assay outcomes as filed in PubChem BioAssay.
This is a sample that favours compounds with a hit; in the whole collection about 1.1% have one here.
Giardia FBPA inh = Giardia lamblia aldolase inhibition. A8B2U2. purified Giardia FBPA. Potency, µM (series often up to 59.6 µM), inactives show at the highest dose activity, negative = inhibition, usual class: inhibitors. 0.71% of 290,000 active. AID 2451; note: potency is the fitted concentration of half-maximal effect; % is set by controls: 0 for no effect and ±100 for the full control effect; nearly all actives have a fitted effect of over 55% in size
Target sequence (A8B2U2 whole entry, looked up): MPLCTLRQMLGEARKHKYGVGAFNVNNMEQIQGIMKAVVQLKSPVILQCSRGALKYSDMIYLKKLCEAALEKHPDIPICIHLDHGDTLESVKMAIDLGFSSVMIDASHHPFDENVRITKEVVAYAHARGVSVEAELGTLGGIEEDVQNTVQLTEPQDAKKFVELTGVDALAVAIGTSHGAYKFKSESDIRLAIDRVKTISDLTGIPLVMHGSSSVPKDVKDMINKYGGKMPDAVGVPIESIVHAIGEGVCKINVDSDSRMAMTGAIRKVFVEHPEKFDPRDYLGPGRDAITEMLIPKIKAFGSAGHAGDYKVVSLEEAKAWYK
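40 nM FBPA preincubated 10 min at RT with compound (up to 57.5 uM final), then substrate plus GAPDH/TPI/NAD/arsenate coupling and diaphorase/resazurin added. Fluorescence read after 20 min at RT, 525/598 nm.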
SARS PLpro yeast-1 = blocks SARS-CoV papain-like protease in a yeast assay; S. cerevisiae expressing SARS-CoV PLpro, growth rescue; Potency, µM (top dose mostly 32.9 µM), for the others: at the top dose activity, positive = growth rescue, actives largely listed as activators; 0.19% of 330,000 active; calls by dose curve; note: potency is the fitted concentration of half-maximal effect; 0% is about no effect; nearly all actives have a fitted effect of over 55% in size
AmpC detergent = inhibitors of E. coli AmpC beta-lactamase with detergent. 0.041% of 370,000 active. AmpC hydrolysis of nitrocefin, absorbance 480 nm, 0.01% Triton. Potency, µM (top dose mostly 114 µM), for inactives: top-dose activity change, negative = inhibition, usual class: inhibitors;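 note: potency is the fitted concentration of half-maximal effect; 0% = no-compound wells and -100% = no-enzyme wells; nearly all actives have a fitted effect of over 25% in size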
Target sequence (P00811 whole entry, looked up): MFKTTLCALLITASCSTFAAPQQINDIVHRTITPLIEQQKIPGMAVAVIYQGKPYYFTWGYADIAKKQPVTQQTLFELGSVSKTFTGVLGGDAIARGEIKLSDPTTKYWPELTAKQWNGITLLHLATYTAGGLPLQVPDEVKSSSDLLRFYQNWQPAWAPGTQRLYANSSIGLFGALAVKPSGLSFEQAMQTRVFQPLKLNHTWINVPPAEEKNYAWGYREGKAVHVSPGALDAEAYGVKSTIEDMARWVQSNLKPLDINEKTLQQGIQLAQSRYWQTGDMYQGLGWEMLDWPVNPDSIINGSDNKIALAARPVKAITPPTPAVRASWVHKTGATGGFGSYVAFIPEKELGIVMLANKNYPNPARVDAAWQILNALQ
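AmpC (5.3 nM in the dispensed reagent) in 20 mM phosphate pH 7.0 with 0.01% (detergent screen) or 0.0001% Triton X-100 was preincubated with compounds for 15 min at room temperature. Nitrocefin was then added from an 800 uM solution, and hydrolysis was followed at 480 nm.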
AmpC no deterg = AmpC beta-lactamase inhibition without detergent; 0.52% of 330,000 active; Potency, µM (highest dose often 57.1 µM), for the others: at the top dose activity change, negative = inhibition, actives largely listed as inhibitors; AID 485341; P00811; AmpC nitrocefin hydrolysis, absorbance 480 nm, 0.0001% Triton;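 note: potency is the fitted concentration of half-maximal effect; plate controls were no compound for no effect and no enzyme for full effect; nearly all actives have a fitted effect of over 20% in size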
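20 mM phosphate pH 7.0 + 0.01% (detergent screen) or 0.0001% Triton X-100; 5.3 nM AmpC reagent; cpd preinc 15 min RT; nitrocefin (800 uM stock) to start; A480 q20 s × 4 min; Activity was normalised to no-enzyme and no-compound control wells.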
SARS PLpro yeast-2 = Inhibits SARS-CoV PLP in yeast, hit validation; AID 652038; shares compounds with SARS PLpro yeast-1; 19% of 1,000 active; calls only; yeast expressing SARS-CoV PLpro, growth phenotype rescue; call rule not given here
* hit, by the source's call; [ ] = another dose, or the depositor's remark. Unless noted, calls come from the whole dose curve; as a rule, active = well fitted curve in the direction sought with a large enough effect; inconclusive = small, poorly fitted or top-dose-only effect, or another doubt; inactive = no such curve, though single readings can be large; an effect the other way counts as inactive or inconclusive.

Screening CCSc1nnc(NC(=O)C(Cc2ccccc2)n2cccc2)s1 (configuration not stated) returned Giardia FBPA inh 2.9%, SARS PLpro yeast-1 inconclusive, AmpC detergent -16.4%, AmpC no deterg -23.9% and SARS PLpro yeast-2 inactive.
`COc1ccc(OCCC(=O)NC2=NCCS2)cc1` gave Giardia FBPA inh 1.6%, SARS PLpro yeast-1 -9.6%, AmpC detergent 0.6% and AmpC no deterg 0.7%.
Screening NS(=O)(=O)c1nn2cc(-c3ccccc3)nc2s1 returned Giardia FBPA inh 2.9%.
CCOC(=O)C(C)/C(C)=N/NC(N)=S (configuration not stated) was read as Giardia FBPA inh inconclusive, SARS PLpro yeast-1 inconclusive, AmpC detergent -8.7%, AmpC no deterg -33.1% and SARS PLpro yeast-2 active.
`CCCCNC(=O)NS(=O)(=O)c1ccc(CO)cc1` gave Giardia FBPA inh 3.5%.
For COc1ccc(/C=N\NC(=O)c2cc(O)c(O)c(O)c2)cc1CN1CCN(c2ccc(F)cc2)CC1 the results were Giardia FBPA inh inconclusive, SARS PLpro yeast-1 12.6µM*, AmpC detergent -0.8%, AmpC no deterg 4.0% and SARS PLpro yeast-2 active.
Cc1ccc(S(=O)(=O)Nc2ccc(O)c3ncccc23)cc1 was read as Giardia FBPA inh -0.8%, SARS PLpro yeast-1 inconclusive, AmpC detergent 1.1%, AmpC no deterg -31.5% and SARS PLpro yeast-2 active.
For Cc1c(C(=O)NC(=S)Nc2ccccc2N2CCCC2)cccc1[N+](=O)[O-] the results were Giardia FBPA inh -0.5%, SARS PLpro yeast-1 7.08µM*, AmpC detergent -0.1%, AmpC no deterg -38.6% and SARS PLpro yeast-2 active.
For NC(N)=NC1=NC(=O)/C(=C/c2ccccc2-n2cccn2)S1 the results were Giardia FBPA inh 5.3%, AmpC detergent -2.4%, AmpC no deterg -32.5% and SARS PLpro yeast-2 inactive.
COC(=O)N1CCN(/[N+]([O-])=N/Oc2ccc([N+](=O)[O-])cc2[N+](=O)[O-])CC1 was read as Giardia FBPA inh 0.1%.
For O=C(O)c1ccccn1 the results were AmpC detergent inconclusive and AmpC no deterg -6.9%.
Screening CC(=O)Nc1ccc(NC(=O)CC(C)n2ccc(C)n2)cc1 (configuration not stated) returned AmpC detergent 29.5%.
`Cc1ccc(CNc2nc3ccccc3n3c(C)nnc23)cc1` gave AmpC detergent -4.4%.
CC(C)(C)c1ccc(OCC(=O)NCC2(N3CCOCC3)CCCCC2)cc1 was read as AmpC detergent 7.4%.
`COc1ccc(S(=O)(=O)Nc2ccc(O)c(Sc3ncn[nH]3)c2)cc1` gave Giardia FBPA inh -21.5%, SARS PLpro yeast-1 -0.1%, AmpC detergent inconclusive and AmpC no deterg -27.2%.
COc1ccccc1NC(=O)c1cc2cc3ccc(OC)c(Cl)c3nc2s1 was read as AmpC detergent 2.9%.
`Cc1cccc(NCCC(=O)c2ccc([N+](=O)[O-])cc2)c1C` gave Giardia FBPA inh -6.2%, SARS PLpro yeast-1 -6.8%, AmpC detergent 8.9% and AmpC no deterg -20.5%.
Screening CCC(=O)c1ccc(N2CCN(C(=O)c3ccccc3F)CC2)c(F)c1 returned Giardia FBPA inh 14.2%, SARS PLpro yeast-1 -1.4%, AmpC detergent 1.4% and AmpC no deterg 46.1%.
CSCC[C@H](NC(=O)[C@H](Cc1c[nH]c2ccccc12)NC(=O)CNC(=O)[C@H](Cc1ccc(O)cc1)NC(=O)[C@H](C)NC(=O)[C@H](CCC(=O)O)NC(=O)[C@H](CCC(=O)O)NC(=O)[C@H](CCC(=O)O)NC(=O)[C@H](CCC(=O)O)NC(=O)[C@H](CCC(=O)O)NC(=O)[C@H](CC(C)C)NC(=O)[C@H](Cc1c[nH]c2ccccc12)NC(=O)[C@@H]1CCCN1C(=O)CNC(=O)[C@@H]1CCC(=O)N1)C(=O)N[C@@H](CC(=O)O)C(=O)N[C@@H](Cc1ccccc1)C(=O)NCC(=O)O was read as Giardia FBPA inh -0.9%.
C=C[C@]1(C)Cc2occ(C)c2C[C@H]1C(=C)C(=O)O was read as Giardia FBPA inh -3.0%.
Screening Cc1ccc(Cl)cc1NC(=O)C1CCCN(S(=O)(=O)c2cccc3cccnc23)C1 (configuration not stated) returned AmpC detergent -8.5%.
C[C@@H]1O[C@@H](O[C@H]2C[C@@H](O)[C@]3(CO)[C@H]4[C@H](O)C[C@]5(C)[C@@H](C6COC(=O)C6)CC[C@]5(O)[C@@H]4CC[C@]3(O)C2)[C@H](O)[C@H](O)[C@H]1O (some centres not stated) was read as Giardia FBPA inh 7.5%, SARS PLpro yeast-1 inconclusive, AmpC detergent -7.8%, AmpC no deterg 2.0% and SARS PLpro yeast-2 inactive.
Screening CC[C@H](C)C(N)C(=O)O (some centres not stated) returned Giardia FBPA inh -2.2%.
Screening CCOC(=O)CNS(=O)(=O)c1ccc(F)cc1Br returned Giardia FBPA inh 5.5%.
Screening CCOc1ccc(CNC(=O)CCCn2c(=O)c3cccn3c3ccc(F)cc32)cc1 returned AmpC detergent 17.1%.
Screening Cc1cccc2sc(NNC(=O)c3cc(=O)c4ccccc4o3)nc12 returned Giardia FBPA inh -16.5%, SARS PLpro yeast-1 -1.2%, AmpC detergent -1.0% and AmpC no deterg -40.9%.
COc1ccc(Cl)cc1NS(=O)(=O)c1cn(C)nc1C was read as SARS PLpro yeast-1 inconclusive, AmpC detergent 4.5%, AmpC no deterg 2.6% and SARS PLpro yeast-2 inactive.
Cc1ccc(S(=O)(=O)N2CC(O)CC2C(=O)OCc2nc3sc(C)c(C)c3c(=O)[nH]2)cc1 (configuration not stated) was read as Giardia FBPA inh -8.5%, SARS PLpro yeast-1 inconclusive, AmpC detergent -5.0%, AmpC no deterg 10.1% and SARS PLpro yeast-2 inactive.
O=S1(=O)N=C(N/N=C/c2ccccn2)c2ccccc21 was read as Giardia FBPA inh inconclusive, SARS PLpro yeast-1 22.4µM*, AmpC detergent inconclusive, AmpC no deterg -8.4% and SARS PLpro yeast-2 active.
`COc1ccc(C2=NN(C(=O)c3ccc(Cl)c([N+](=O)[O-])c3)C(c3ccccc3)C2)cc1` (configuration not stated) gave Giardia FBPA inh -6.0%, SARS PLpro yeast-1 inconclusive, AmpC detergent -11.9%, AmpC no deterg inconclusive and SARS PLpro yeast-2 inconclusive.
`COc1ccc(C2CC(c3ccc(Cl)cc3)=NN2C(=O)c2cccc([N+](=O)[O-])c2)cc1` (configuration not stated) gave Giardia FBPA inh -0.5%, SARS PLpro yeast-1 13.4%, AmpC detergent inconclusive and AmpC no deterg -49.4%.
For O=C(CSc1nc2c([nH]c3ccccc32)c(=O)n1-c1ccc(F)cc1)NCc1ccc(F)cc1 the results were AmpC detergent 3.2%.
